Results taken from PubChem BioAssay (NCATS).
A number with no mark means an inactive call. Results filed as inconclusive are left out. Where a call stands in place of a potency, no number is given. The source made the active and inactive calls. Calls follow the shape of the dose curve; as a rule, active = well fitted curve in the direction sought with a large enough effect; inconclusive = small, poorly fitted or top-dose-only effect, or another doubt; inactive = no such curve, though single readings can be large; an effect the other way counts as inactive or inconclusive.

Experiments:
[1] = OV-KATE Cancer Cell Toxicity qHTS against the NCATS CANVASS Library (AID 1347345); also: potency is read from the fitted curve at half-maximal effect
Procedure, shortened: (§1)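 Step one: seed 1000 cells per well. Step two: incubate 4 h. Step three: add test compounds in 11 concentrations. Step four: culture 72 h, then add CellTiter-Glo and record luminescence after 15min.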

[2] = HPAF-II Cancer Cell Toxicity qHTS against the NCATS CANVASS Library (AID 1347346); also: nearly all actives have a fitted effect of over 55% in size; also: potency is read from the fitted curve at half-maximal effect
Procedure, shortened: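 Cytotoxicity read-out was CellTiter-Glo luminescence after 72 h at 37 degrees C exposure of HPAF-II cells (1000/well) to compounds in an 11-point titration.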

[3] = UWB1.289 Cancer Cell Toxicity qHTS against the NCATS CANVASS Library (AID 1347347); also: nearly all actives have a fitted effect of over 60% in size; also: potency is read from the fitted curve at half-maximal effect
Procedure, shortened: as §1

[4] = Panc-1005 Cancer Cell Toxicity qHTS against the NCATS CANVASS Library (AID 1347349); also: nearly all actives have a fitted effect of over 60% in size; also: potency is read from the fitted curve at half-maximal effect
Procedure, shortened: as §1

[5] = SW1088 Cancer Cell Toxicity qHTS against the NCATS CANVASS Library (AID 1347350); also: nearly all actives have a fitted effect of over 75% in size; also: potency is read from the fitted curve at half-maximal effect
Procedure, shortened: as §1

[6] = UWB1.289-WTBRCA1 Cancer Cell Toxicity qHTS against the NCATS CANVASS Library (AID 1347354); also: potency is read from the fitted curve at half-maximal effect
Procedure, shortened: (§2)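 Toxicity was measured as CellTiter-Glo luminescence after 72 h exposure to an 11-point compound series. Compound was added to 1000 cells/well 4 h after seeding.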

[7] = HEK-293 Cancer Cell Toxicity qHTS against the NCATS CANVASS Library (AID 1347355); also: nearly all actives have a fitted effect of over 65% in size; also: potency is read from the fitted curve at half-maximal effect; as to outcome: series mostly up to about 46 µM
Procedure, shortened: as §2

[8] = KB-8-5-11 Cancer Cell Toxicity qHTS against the NCATS CANVASS Library (AID 1347364); also: nearly all actives have a fitted effect of over 75% in size; also: potency is read from the fitted curve at half-maximal effect
Procedure, shortened: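 Viability read as CellTiter-Glo luminescence after 72 h at 37 °C, 5% CO2. 11-point compound series on 500 KB-8-5-11 cells/well in DMEM/10% FBS. Follow-up plating included 1 uM tariquidar in the medium.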

[9] = SDT Cancer Cell Toxicity qHTS against the NCATS CANVASS Library (AID 1347365); also: nearly all actives have a fitted effect of over 60% in size; also: potency is read from the fitted curve at half-maximal effect
Procedure, shortened: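 Cytotoxicity taken from CellTiterGlo ATP luminescence after 72 hr at 37C, 5% CO2. Canine glioma line SDT, 500 cells/well, treated at 11 concentrations; bortezomib dose series as control.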

[10] = qHTS for ATAD5 Agonist screened against the NCATS CANVASS Library (AID 1347367);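 also: luciferase reporter driven by ATAD5 which rises upon DNA damage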
Procedure, shortened: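 HEK293T-ATAD5 luc reporter; 2000 cells/well; 5hr settle; cpd 11-pt qHTS; 16hr 37C 5% CO2 dark; viability by CellTiter-Fluor (AFC fluorescence); then luciferase luminescence, 30min RT.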

[11] = qHTS for Hypoxia signaling pathway (HIF-1) antagonists against the NCATS CANVASS Library (AID 1347374); also: nearly all actives have a fitted effect of over 60% in size; also: potency is read from the fitted curve at half-maximal effect
Procedure, shortened: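 Antagonism scored as loss of CoCl2-driven (60 uM stock added) HRE beta-lactamase signal, read by CCF4 FRET at 460/530 nm. Compounds were tested in an 11-point series on ME-180 reporter cells for 17 hrs at 37C, with parallel CellTiter-Glo cytotoxicity.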

[12] = DH5-alpha competent E. coli microbial cell viability qHTS against the NCATS CANVASS Library (AID 1347377); conditions: outcome: dose series up to 46.1 µM unless noted
Procedure, shortened: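 Bacterial viability as ATP-dependent luminescence (BacTiter-Glo), read after overnight 37 °C exposure of DH5-alpha competent E. coli to compounds in 11-point titration.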

[13] = Secretion counterscreen for inhibitors of the SERCaMP assay screened against the NCATS CANVASS Library (AID 1347390);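 also: light from luciferase secreted into medium read as a measure of general secretion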; also: potency is read from the fitted curve at half-maximal effect
Procedure, shortened: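 SH-SY5Y-GLuc STOP cells; 4 h attach; cpds 0.001 - 77 uM (qHTS, 11 pts), 20 h 37C/5% CO2; coelenterazine in glow buffer; luminescence, 5 s exposure.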

[14] = qHTS for inhibitors of ER calcium dysfunction: SERCaMP assay screened against the NCATS CANVASS Library (AID 1347393); also: nearly all actives have a fitted effect of over 40% in size; also: potency is read from the fitted curve at half-maximal effect
Procedure, shortened: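 Thapsigargin-induced ER calcium depletion drives GLuc-SERCaMP secretion from SH-SY5Y cells; compounds given 16 h beforehand were scored by lowered coelenterazine luminescence after 4 h challenge.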

[15] = U-118MG Cancer Cell Toxicity qHTS against the NCATS CANVASS Library (AID 1347351)
Procedure, shortened: as §1

[16] = COV-362 Cancer Cell Toxicity qHTS against the NCATS CANVASS Library (AID 1347352); also: series mostly up to about 38 µM
Procedure, shortened: as §2

[17] = molecular target: Nuclear receptor subfamily 1 group I member 3 (Homo sapiens) (UniProt Q14994); test: qHTS for Constitutive Androstane Receptor (CAR) Antagonist screened against the NCATS CANVASS Library (AID 1347372);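 also: cells stimulated with 50 nM CITCO agonist so inhibition reflects antagonism; series mostly up to about 46 µM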
Procedure, shortened: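 Antagonist mode: compound added alongside 50 nM CITCO to HepG2-hCAR-CYP2B6 reporter cells, 24hr at 37C. Viability by CellTiter-Fluor fluorescence, then CAR-driven luciferase by ONE-Glo luminescence.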

[18] = molecular target: Nuclear receptor subfamily 1 group I member 3 (Homo sapiens) (UniProt Q14994); test: qHTS for Constitutive Androstane Receptor (CAR) Agonist screened against the NCATS CANVASS Library (AID 1347373);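 also: every well also contained 1.5 µM PK11195 alongside the test compound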
Procedure, shortened: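 Agonist mode with 1.5uM PK11195 present: compounds for 24hr on HepG2-hCAR-CYP2B6 cells. CellTiter-Fluor fluorescence (ex 405, em 540 nm) gives viability; ONE-Glo luminescence reports CAR activation.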

[19] = qHTS for inhibitors of Wild type Zika virus screened against the NCATS CANVASS Library (AID 1347396);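 also: ATP luminescence of surviving cells so rescue from viral cell killing; series mostly up to about 46 µM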
Procedure, shortened: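 Using ATP-based luminescence (CellTiter Glo), this screen scores rescue of Vero 766 cells from wild-type Zika killing at 72 h post-infection. Compounds are tested in a concentration series.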

[20] = qHTS for Hypoxia signaling pathway (HIF-1) agonists against the NCATS CANVASS Library (AID 1347375)
Procedure, shortened: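 Beta-lactamase reporter under HRE control in ME-180 cells; compounds (11-point qHTS series) added after 5 hrs plating, then 17 hrs at 37C. FRET substrate read after 2 hr; same-well CellTiter-Glo luminescence gave viability and normalization.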

Chain of Nuclear receptor subfamily 1 group I member 3 (Homo sapiens) (Q14994 whole entry, looked up): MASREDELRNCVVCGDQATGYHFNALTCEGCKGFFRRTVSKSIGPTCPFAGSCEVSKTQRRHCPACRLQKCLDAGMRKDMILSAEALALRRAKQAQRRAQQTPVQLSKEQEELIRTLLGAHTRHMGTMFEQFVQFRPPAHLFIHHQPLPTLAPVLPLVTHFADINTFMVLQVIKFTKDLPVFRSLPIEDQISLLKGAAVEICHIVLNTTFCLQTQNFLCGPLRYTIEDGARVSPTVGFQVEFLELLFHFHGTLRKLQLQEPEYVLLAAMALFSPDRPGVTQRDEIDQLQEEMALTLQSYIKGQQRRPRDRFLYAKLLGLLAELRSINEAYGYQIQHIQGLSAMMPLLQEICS

SMILES	Potency [1]	Potency [2]	Potency [3]	Potency [4]	Potency [5]	Potency [6]	Potency [7]	Potency [8]	Potency [9]	Potency [10]	Potency [11]	outcome [12]	Potency [13]	Potency [14]	Potency [15]	Potency [16]	Potency [17]	Potency [18]	outcome [19]	outcome [20]
C=C(C)C(=O)O[C@H]1C[C@@]2(C)OC(=CC2=O)/C(C)=C\[C@H]2OC(=O)C(=C)[C@H]12	2.11 µM (active)	6.68 µM (active)	9.41 µM (active)	1.88 µM (active)	6.68 µM (active)	10.6 µM (active)	1.05 µM (active)	2.96 µM (active)	1.66 µM (active)	inactive	1.67 µM (active)	inactive	3.05 µM (active)	0.216 µM (active)						
C[C@@]12CCC[C@@](C)(C(=O)OP(=O)(O)OC[C@H]3O[C@@H](n4cnc5c(N)ncnc54)[C@H](O)[C@@H]3O)[C@H]1C[C@@H](O)[C@@]13C[C@@H](CC[C@@H]21)[C@](C)(O)C3	inactive	4.73 µM (active)	inactive	inactive	inactive		inactive	inactive		inactive			inactive	inactive	inactive	inactive	inactive	inactive	inactive	
O=C1CC(c2ccc(O)cc2)Oc2cc(O)ccc21 (stereo not given)	inactive	inactive		inactive	inactive	inactive	inactive	inactive		inactive	inactive	inactive	inactive	30.5 µM (active)	inactive	inactive			inactive	
COC(=O)c1cccc2oc(-c3cccc4oc(-c5c(C)cccc5O)nc34)nc12	inactive	2.66 µM (active)	5.29 µM (active)		0.168 µM (active)		inactive			inactive	0.941 µM (active)		inactive		inactive		inactive		inactive	
CN1CC[C@]23c4ccccc4N[C@H]1[C@]21CCN(C)[C@H]3Nc2ccccc21	inactive	inactive	inactive	inactive	inactive	inactive	inactive	inactive	inactive	inactive		inactive	inactive	inactive	inactive	inactive	inactive		inactive	
CC(C)=CCC[C@]1(C)[C@H]2CC(=O)[C@@]3(CO3)[C@@H]1C2	inactive	inactive	inactive	inactive	inactive	inactive	inactive	inactive	inactive	inactive	inactive	inactive	inactive	inactive	inactive	inactive		inactive	inactive	
C=C1CCC2C(C)(C(=O)O)CCC(CC/C(C)=C/C(=O)NC(CCC(N)=O)C(=O)O)[C@@]2(C)C1 (stereo not given in full)	inactive	inactive	inactive	inactive	inactive	inactive	inactive	inactive	inactive	inactive	inactive	inactive	inactive	inactive	inactive	inactive	inactive		inactive	inactive
CN1C(=O)C(=O)N2C(=C[C@]3(c4c[nH]c5ccccc45)c4ccccc4N[C@H]23)C1=O	inactive	inactive	inactive	inactive	inactive	inactive	inactive	inactive	inactive	inactive	inactive	inactive	inactive	inactive	inactive	inactive			inactive	inactive
CC(CCC[C@]1(C)C(=O)C=C[C@@]23C[C@]4(C)O[C@@H](C[C@@H]4[C@H]2O)C31)C(=O)O (stereo not given in full)	inactive	inactive	inactive	inactive	inactive	inactive	inactive	inactive	inactive	inactive	inactive	inactive	inactive	inactive	inactive	inactive	inactive	inactive	inactive	inactive
O=C1OC(CCO)c2cccc(O)c21 (stereo not given)	inactive	inactive	inactive	inactive	inactive	inactive	inactive	inactive		inactive	inactive	inactive		inactive	inactive	inactive	inactive		inactive	inactive
C[C@@]12CCC[C@@](C)(C(=O)O)[C@H]1CC[C@@]13C[C@@H](CC[C@H]12)[C@](C)(O)C3	inactive	inactive	inactive	inactive	inactive	inactive	inactive	inactive	inactive	inactive	inactive	inactive	inactive	inactive	inactive	inactive			inactive	inactive
O=C1c2c(O)cc(O)cc2OC(c2ccc(O)cc2)C1O (stereo not given)	inactive	inactive	inactive	inactive	inactive	inactive	inactive	inactive	inactive	inactive		inactive			inactive	inactive		inactive	inactive	
C=C[C@]1(C)CC[C@@H]([C@H](C)C(=O)CC=C(C)C)O1	inactive	inactive	inactive	inactive	inactive	inactive	inactive	inactive	inactive	inactive	inactive	inactive	inactive		inactive	inactive	inactive	inactive	inactive	
